Bioassay records as filed in PubChem.
Only some compounds are listed: those with a hit (about 13% of all), similar ones and a draw of the others.
RAM network inh: inhibitors of the yeast RAM network; inhibition, % at 50 µM; actives 1.8% (n = 190,000); S. cerevisiae dse1pr::URA3 reporter, 5-FOA growth OD615, 2 d; analog-sensitive cbk1-as2 kinase mutant strain;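 active means inhibition above a set limit, 3 SD over mean compound inhibition, cut at about 8.4% in these data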;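 further: inhibition rescues growth on 5-FOA so higher OD means more RAM inhibition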
Lmaj promast: reduces viability of Leishmania major promastigotes | resazurin fluorescence viability | inhibition, % at 10 µM | actives 9% (n = 200,000) | AID 1063; in the data active means inhibition above about 50%;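 further: promastigotes grown with compound for 44 hours at 28 °C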
WT yeast gro inh: growth inhibition of WT yeast, mitochondrial fusion screen; mitochondrial fusion phenotypic screen, WT strain; inhibition, % at 10 µM; actives 2.1% (n = 190,000); in the data active means inhibition above about 58%; tested in S. cerevisiae
CHOP inhibitor: CHOP inhibition in unfolded protein response; CHO-K1 CHOP-promoter luciferase, tunicamycin-induced, 15-18 h; inhibition, % at 10 µM; actives 3.8% (n = 220,000); AID 2732;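 active means compounds that reduced the stress-induced luciferase reporter signal by more than about 70% of percent inhibition, limit read from the data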
CHOP confirm: confirmation of CHOP induction inhibitors | AID 504437 | CHO-CHOP promoter luciferase reporter, tunicamycin-induced, luminescence | shares compounds with CHOP inhibitor | actives 45% (n = 2,100) | inhibition, % at 10 µM;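 active means mean of three repeat readings of reporter signal inhibition above a set limit, cut at about 70% in these data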
Each line names hits and unclear results; the compound was inactive in the other large screens (follow-up assays come after a bar, where shown).

C(=N\Nc1ncnc2sc3c(c12)CCC3)/c1cccs1	CHOP inhibitor 102 | CHOP confirm 73
CCOC(=O)C(C)Oc1cccc2c(=O)n(CC(=O)Nc3ccc(OCC)cc3)ccc12 (stereo unspecified)	CHOP inhibitor 105.8 | CHOP confirm inactive
CCOc1ccc(-c2nc(N)ncc2Oc2cccc(OC)c2)c(O)c1	CHOP inhibitor 110 | CHOP confirm inactive
Cc1cccc(OCC(=O)Nc2ccc3c4c(cccc24)CC3)c1C	none
Cc1ccc(NC(=O)/C(C#N)=C/c2cn(CC(=O)NCc3ccco3)c3ccccc23)cc1C	none
COc1ccc(NS(=O)(=O)c2ccc(O)c(NC(=O)c3cc4c(C)nn(-c5ccc(F)cc5)c4s3)c2)cc1	CHOP inhibitor 108 | CHOP confirm 115
CCNc1nc(Oc2c(Cl)cccc2Cl)cc(C(F)(F)F)n1	Lmaj promast 76.6, CHOP inhibitor 97.5 | CHOP confirm 101.5
Cc1ccn(C)c(=N)c1	none (no result: RAM network inh, Lmaj promast, WT yeast gro inh)
Oc1ccc(Cl)cc1-c1cc(C(F)(F)C(F)F)nc(-c2ccccc2)n1	none
O=C(COc1ccccc1[N+](=O)[O-])N1CCC(Cc2ccccc2)CC1	none
COc1ccc(C2(O)CC3CCC(C2)N3c2nc(C)cc(C)c2C#N)cc1 (stereo unspecified)	CHOP inhibitor 101.2 | CHOP confirm inactive
Cc1nc(SCC(N)=O)c(C#N)c(C)c1C	none (no result: RAM network inh, Lmaj promast, WT yeast gro inh)
Cc1oc2ccc(O)cc2c1C(=O)c1ccc([N+](=O)[O-])cc1	none
COc1cc2c(cc1OC)C(c1ccccc1)CC2=O (stereo unspecified)	none (no result: RAM network inh, Lmaj promast, WT yeast gro inh)
COc1ccc(C(C)(C)C)cc1NC(=O)COC(=O)c1ncc(Cl)c(Cl)c1Cl	none
CCOC(=O)c1ccccc1NC(=S)N1CCN(C2CCCCC2)CC1	none
O=C(NCc1ccccc1Cl)c1ccc2nc[nH]c2c1	none
Cc1ccc(Nc2nc(Cl)c(C=O)s2)cc1Cl	CHOP inhibitor 96 | CHOP confirm inactive
CC(C)(C)c1ccc(C(=O)Nc2ccc(CC(=O)O)cc2)o1	CHOP inhibitor 98 | CHOP confirm 92
Cc1ccccc1OCC(=O)NNC(=O)c1ccc(-c2ccccc2)cc1	CHOP inhibitor 105.3 | CHOP confirm inactive
CN(C)C(=O)c1cc(C(=O)c2ccccc2Cl)c[nH]1	none
Cc1ccc(NC(=O)N/C=C/c2ccc(Cl)cc2)cc1	none
CC(C)(C)C1CCc2onc(C(=O)Nc3cccc(O)c3)c2C1 (stereo unspecified)	CHOP inhibitor 109 | CHOP confirm inactive
CCOc1ccc(/C(=N\O)C(C)NO)cc1 (stereo unspecified)	CHOP inhibitor 104 | CHOP confirm inactive
O=C(COc1ccc(Cl)cc1)Nc1ccccc1C(=O)NCc1ccco1	CHOP inhibitor 97.0 | CHOP confirm inactive
Cc1cccc(/C=N/Nc2ccc3ccccc3n2)c1	WT yeast gro inh 64, CHOP inhibitor 97 | CHOP confirm 99
O=C(Nc1ccc(F)cc1)c1ccccc1Oc1ccc(C(F)(F)F)cc1[N+](=O)[O-]	Lmaj promast 97.2, WT yeast gro inh 65.8, CHOP inhibitor 106.1 | CHOP confirm inactive
Cc1cc2c(ncn2C)c(NS(=O)(=O)c2ccc(Cl)cc2)c1C	none
Cc1nc(Nc2ccc(F)cc2)[nH]c(=O)c1CCC(C)C	Lmaj promast 53.4, CHOP inhibitor 104.5 | CHOP confirm 106.9
CCOC(=O)C1(Cc2cccc(F)c2)CCN(Cc2c(C)nn(CC)c2C)CC1	none (no result: RAM network inh, Lmaj promast, WT yeast gro inh)
c1csc(C2Nc3cccc4cccc(c34)N2)c1	CHOP inhibitor 97 | CHOP confirm inactive
CCCS(=O)(=O)N1CCC(C(=O)NC2CCC(C)CC2)CC1 (stereo unspecified)	none
CCOc1ccc(-c2nc(N)ncc2Oc2ccccc2Br)c(O)c1	WT yeast gro inh 92, CHOP inhibitor 106 | CHOP confirm inactive
O=C(NC(c1ccc(Cl)cc1)c1cc(Cl)c2cccnc2c1O)c1cccnc1 (stereo unspecified)	Lmaj promast 99.0, CHOP inhibitor 110.1 | CHOP confirm inactive
CCc1cc2c(C)ccc(C)c2nc1SCC(=O)Nc1c[nH]c(=O)[nH]c1=O	CHOP inhibitor 101 | CHOP confirm inactive
COc1ccc(C2=CC(=O)OC(C)(c3ccccc3)O2)cc1 (stereo unspecified)	none
Cc1ncc(CN2CCC(CO)(CCOc3ccccc3)CC2)s1	none (no result: RAM network inh, Lmaj promast, WT yeast gro inh)
COc1ccc(NC(=O)C(c2ccccc2)N2CCN(c3ccccn3)CC2)cc1Cl (stereo unspecified)	none
Cc1ccc([N+](=O)[O-])cc1N(CC(=O)Nc1ccc(S(=O)(=O)Nc2cccc(C(F)(F)F)c2)cc1)S(C)(=O)=O	none
CSCc1ccc(C(=O)Nc2cccc(C)c2C)cc1	none
CC1CN(CCOc2ccc(Cl)cc2Cl)CC(C)O1 (stereo unspecified)	none
COc1cc(CNCc2ccccn2)ccc1OCc1ccc(Cl)cc1Cl	Lmaj promast 99.2, CHOP inhibitor 98.1 | CHOP confirm 106.1
COc1ccc(C2Nc3ccccc3C(=O)N2Cc2ccccc2)cc1CSc1ccccn1 (stereo unspecified)	none
CC(C)=NOc1nc(N2CCOCC2)nc(N2CCOCC2)n1	none (no result: RAM network inh, Lmaj promast, WT yeast gro inh)
CCOC(=O)C1=C(CS(=O)(=O)c2ccc(F)c(C)c2)NC(=O)NC1c1ccc(O)c(O)c1 (stereo unspecified)	none
Cc1cc(C)cc(NC(=O)/C(C#N)=C/c2cn(CC(=O)NCc3ccco3)c3ccccc23)c1	CHOP inhibitor 106.0 | CHOP confirm 105.6
CC(/C=N/Nc1nnc2c(n1)[nH]c1ccccc12)=C\c1ccco1	CHOP inhibitor 107 | CHOP confirm inactive
COC(=O)c1ccc2c(=O)n(CCCCCC(=O)N3CCN(c4ccccc4)CC3)c(=O)[nH]c2c1	CHOP inhibitor 105 | CHOP confirm 113
Oc1nc(Nc2ccc(F)cc2)sc1/C=C1\C=Nc2ccccc21	none (no result: RAM network inh, Lmaj promast, WT yeast gro inh)
O=C(CSC1=NS(=O)(=O)c2ccccc21)Nc1ccccc1	CHOP inhibitor 106.3 | CHOP confirm inactive
CC[C@@H](C)[C@H](NC(=O)OC(C)(C)C)c1nnc(S(=O)(=O)Cc2cc(C)ccc2C)o1	WT yeast gro inh 66.1, CHOP inhibitor 114.9 | CHOP confirm 123.3
COc1ccc([N+](=O)[O-])cc1NC(=O)CSc1ncccn1	none
Cc1ccccc1/C=N/Nc1ccnc2cc(Cl)ccc12	Lmaj promast 98, CHOP inhibitor 107 | CHOP confirm 88
CCCCCCn1c(CN2CCN(Cc3ccccc3)CC2)nc2c1c(=O)n(C)c(=O)n2C	CHOP inhibitor 100 | CHOP confirm 120
C=C(C)C1Cc2c(C)nn(-c3cccc4cccnc34)c2C1 (stereo unspecified)	none (no result: RAM network inh, Lmaj promast, WT yeast gro inh)
CCCc1cc(=O)[nH]c(SCCOc2ccc(Cl)cc2)n1	CHOP inhibitor 101.1 | CHOP confirm inactive
CN(C)/C=C(\C#N)C(=O)N/N=C(\CC(=O)C(F)(F)F)c1ccco1	none
